# Results as given in PubChem BioAssay (NCATS).
# A number with no mark means an inactive call. Activity calls are given as the source filed them. No rule for the calls is given here.
# Test system: HIV-1 nucleocapsid protein NCp7 (binding to TG oligonucleotide)
# Test: HIV Nucleocapsid (AID 346);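 also: potency is for inhibitors that block NC binding and lower polarization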
# Conditions: HIV-1 NC / fluorescein-TGTGTGTG probe, fluorescence polarization
# In short: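 NCp7 100 nM + fluorescein TG4xF 10 nM; Hepes pH 7.5/250mM NaCl/1uM ZnCl2/0.004% PEG 20000; 1 hr RT; FP, 45 s exposure; oligo-only wells as negative control.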
# Potency is read from the fitted curve at half-maximal effect.
row,SMILES,Potency
1,c1cncc(CNc2ncncc2-c2cccnc2)c1,> 20 µM
2,COCC(=O)N1CCC2(CCCN(Cc3ccccc3)C2)CC1,> 20 µM
3,Fc1ccc(Nc2ncnc3ccc(-c4ccoc4)cc23)cc1,> 20 µM
4,COc1cccc(-c2ccc3ncnc(NCc4cccnc4)c3c2)c1,> 20 µM
5,COc1cccc(Cn2c(=O)c(-c3ccccc3)nc3cnc(N(C)C)nc32)c1,> 20 µM
6,CN1CCN(c2ccnc(-c3ccccc3C(F)(F)F)n2)CC1,> 20 µM
7,O=C(Nc1cccc(F)c1)N1CC2(CCN(S(=O)(=O)c3ccccc3)CC2)C1,> 20 µM
8,CN(C)c1ncc2nc(-c3cn(C)c4ccccc34)c(=O)n(C[C@H]3CCCO3)c2n1,> 20 µM
9,FC(F)(F)c1ccccc1-c1nc(NCCN2CCOCC2)c2ccccc2n1,> 20 µM
10,COCCn1c(=O)c(-c2ccc(Cl)cc2)nc2cnc(Oc3ccc(OC)cc3)nc21,> 20 µM
11,COc1ccc2[nH]cc(CCNc3nc(-c4cccc(NS(C)(=O)=O)c4)nc4ccccc34)c2c1,> 20 µM
12,CCNc1ncc2nc(-c3cn(C)c4ccccc34)c(=O)n(Cc3cccs3)c2n1,> 20 µM
13,COc1ncc2nc(-c3ccccc3)c(=O)n(-c3ccccc3)c2n1,> 20 µM
14,COc1cccc(-c2cncnc2NC2CCNCC2)c1,> 20 µM
15,O=c1c(-c2cc(F)cc(F)c2)nc2cncnc2n1Cc1ccc(F)cc1,> 20 µM
16,Cc1cnc(CNc2ncncc2-c2ccccc2C#N)cn1,> 20 µM
17,COCCn1c(=O)c(C)nc2cnc(Oc3ccccc3)nc21,> 20 µM
18,COc1ccccc1-c1nc(NCc2cccnc2)c2ccccc2n1,> 20 µM
19,CCNc1ncc2nc(-c3cc(F)cc(F)c3)c(=O)n(CCc3ccccc3)c2n1,> 20 µM
20,CN(C)C(=O)c1ccc(-c2ccc3ncnc(N4CCNCC4)c3c2)cc1,> 20 µM

row,SMILES,Potency
1,COc1ccc(CNc2ccnc(-c3ccc(N(C)C)cc3)n2)c(OC)c1,> 20 µM
2,COc1ccc2[nH]cc(CCNc3ccnc(-c4ccc5c(c4)OCO5)n3)c2c1,> 20 µM
3,Cc1nc2cncnc2n(Cc2ccccc2Cl)c1=O,> 20 µM
4,O=C(Nc1ccccc1)N1CC2(CCN(C(=O)c3ccco3)CC2)C1,> 20 µM
5,Cc1ccccc1-c1ccc2ncnc(-n3ccnc3)c2c1,> 20 µM
6,O=C(c1csnn1)N1CCC2(CCCN(c3ccc(-c4ccccc4)cc3)C2)CC1,> 20 µM
7,N#CCCn1c(=O)cnc2cnc(Oc3cccc(Cl)c3)nc21,> 20 µM
8,CS(=O)(=O)N1CCC2(CCN(c3ccncc3)CC2)CC1,> 20 µM
9,CN(C)Cc1ccccc1-c1cncnc1Nc1ccc(F)cc1,> 20 µM
10,O=C(c1cccc(F)c1)N1CCC[C@@]2(CCN(c3ccccc3)C2)C1,> 20 µM
11,c1ccc(-c2cccc(N3CC[C@@]4(CCCNC4)C3)c2)cc1,> 20 µM
12,O=C(Nc1cccc(F)c1)N1CCCC2(CCN(C(=O)c3ccncc3)CC2)C1,> 20 µM
13,COc1ccc(Oc2ncc3nc(-c4ccc(F)cc4)c(=O)n(Cc4cccs4)c3n2)cc1,> 20 µM
14,CC(C)CN1CCCC2(CCN(C(=O)c3cnccn3)CC2)C1,> 20 µM
15,CN1CCC2(CC1)CCN(C(=O)c1cccc(F)c1)CC2,> 20 µM
16,CS(=O)(=O)N1CCC[C@@]2(CCN(c3ccccn3)C2)C1,> 20 µM
17,CN1CCN(c2ncc3nc(-c4cn(C)c5ccccc45)c(=O)n(-c4ccccc4)c3n2)CC1,> 4 µM
18,O=C(c1cccc(F)c1)N1CCC2(CC1)CCN(c1ccc(-c3ccccc3)cc1)CC2,> 20 µM
19,CN(C)c1ccc(-c2ccc3ncnc(N(C)Cc4ccco4)c3c2)cc1,> 20 µM
20,COc1cccc(Cn2c(=O)c(-c3cccc(C#N)c3)nc3cnc(Nc4ccccc4)nc32)c1,0.198 µM (active)
